Reference: PubChem BioAssay AID1851 (National Center for Advancing Translational Sciences (NCATS), 2009)
In all, about 16,000 compounds went through this assay and about 5,100 (32%) were called active. Another 25% or so got no clear call; they are omitted. Some of the results follow. A number with no mark means an inactive call. Calls follow the shape of the dose curve; as a rule, active = well fitted curve in the direction sought with a large enough effect; inconclusive = small, poorly fitted or top-dose-only effect, or effect the other way; inactive = no such curve, though single readings can be large or run the other way.

These molecules were tested against Cytochrome P450 3A4 (Homo sapiens) (UniProt P08684) (assay: Cytochrome panel assay with activity outcomes). Details: recombinant CYP, pro-luciferin dealkylation, luminescence, p450-cyp3a4; series mostly up to 57.1 µM.
% is scaled to controls: 0 for no effect and ±100 for the full control effect.

Cytochrome P450 3A4 (Homo sapiens), sequence (P08684 whole entry, looked up): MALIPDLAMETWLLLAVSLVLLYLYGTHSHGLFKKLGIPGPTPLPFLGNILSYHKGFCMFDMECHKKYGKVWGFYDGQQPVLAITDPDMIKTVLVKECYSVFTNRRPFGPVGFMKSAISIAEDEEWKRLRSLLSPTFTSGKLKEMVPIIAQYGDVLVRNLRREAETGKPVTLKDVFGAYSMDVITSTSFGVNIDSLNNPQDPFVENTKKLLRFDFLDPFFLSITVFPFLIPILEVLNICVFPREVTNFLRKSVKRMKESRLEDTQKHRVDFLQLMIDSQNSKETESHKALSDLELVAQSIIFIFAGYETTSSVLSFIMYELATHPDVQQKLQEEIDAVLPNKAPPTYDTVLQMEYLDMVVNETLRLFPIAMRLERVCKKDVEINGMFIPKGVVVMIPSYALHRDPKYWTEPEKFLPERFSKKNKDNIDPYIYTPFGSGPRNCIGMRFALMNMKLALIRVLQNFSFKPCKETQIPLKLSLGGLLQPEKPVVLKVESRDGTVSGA

Row | Structure (SMILES) | AC50 | activity, negative = inhibition
1 | c1cncc(-c2cc(NCc3cccs3)ncn2)c1 | 2.51 µM (active) | –
2 | CC(C)=CCNc1ncnc2nc[nH]c12 | – | -14.9% [at 11.4 µM]
3 | O=c1[nH]c(=O)c2nc3ccccc3nc2[nH]1 | inactive | –
4 | Cc1cc2c(nc1C)CCCN2C[C@H](O)CN1CCCc2nc(-c3ccc(Br)cc3)ccc21 | 3.98 µM (active) | –
5 | Cc1ccc(C(=O)Nc2c(C#N)c(C)c(C)n2Cc2ccccc2)cc1 | 10 µM (active) | –
6 | CC(C)N(CCNC(=O)C1CCN(S(=O)(=O)N2CCOCC2)CC1)Cc1ccccc1 | inactive | –
7 | Cc1cnc(CNc2nc(-c3ccoc3)nc3ccccc23)cn1 | 12.6 µM (active) | –
8 | O=c1c2cnn(-c3ccccc3)c2nnn1/N=C/c1cccnc1 | inactive | –
9 | CCN1C(=O)[C@H]2[C@H]3[C@H](O)[C@H](O)C/C(=N/OCC(C)C)[C@H]3CC[C@@H]2C1=O | – | 19.2% [at 11.4 µM]
10 | CCOC(=O)NC(=O)CSc1nc2ccc(OCC)cc2[nH]1 | 28.2 µM (active) | –
11 | O=c1n(CCCN2CCN(c3cccc(Cl)c3)CC2)nc2ccccn12 | inactive | –
12 | O=C(c1cccc(F)c1)N1CCC2(CC1)CN(Cc1ccccc1)C2 | inactive | –
13 | COc1ccccc1CNc1nc(-c2ccccc2CN(C)C)nc2ccccc12 | 12.6 µM (active) | –
14 | N=c1nc(N2CCCCC2)cc(N)n1O | inactive | –
15 | COc1cccc(-c2ccc3ncnc(NCCc4c[nH]c5ccc(OC)cc45)c3c2)c1 | 1.26 µM (active) | –
16 | NC(N)=Nc1nc(CCN2C(=O)c3ccccc3C2=O)cs1 | inactive | –
17 | CO[C@H]1COC(=O)C/C=C\[C@H](C)[C@@H](OC)COC(=O)[C@H](Cc2ccccc2)NC(=O)C/C=C\[C@@H]1C | 3.16 µM (active) | –
18 | CC(=O)NC1(c2cccc(F)c2)CCN(CC(=O)NC2CCCCC2)CC1 | inactive | –
19 | Cc1ccc(N=CC2=C(O)CC(c3ccco3)CC2=O)cc1 (centres undefined) | inactive | –
20 | COc1ccc(OCCNS(=O)(=O)c2ccc3oc4ccccc4c3c2)cc1 | 7.08 µM (active) | –

Row | Structure (SMILES) | AC50 | activity, negative = inhibition
21 | COc1ccccc1N/C(=N/S(=O)(=O)c1ccc(C)cc1)c1ccc(Cl)cc1 | 2.24 µM (active) | –
22 | O=C1c2cccnc2C(=O)N1Cc1ccc(F)cc1 | inactive | –
23 | Clc1ccccc1-c1cncnc1NCc1cccs1 | 0.501 µM (active) | –
24 | O=C1CC2(CCCC2)CC(=O)N1CCCCNC[C@H]1COc2ccccc2O1 | 0.631 µM (active) | –
25 | Cc1cccn2c(=O)c(C=NCc3ccco3)c(Nc3ccc(SC(F)F)cc3)nc12 | inactive | –
26 | CCc1cc2c(Sc3nc4ccccc4s3)ncnc2s1 | – | 6.04% [at 2.29 µM]
27 | COc1ccc2c(c1)Cc1sc(NC(=O)c3ccco3)nc1-2 | 11.2 µM (active) | –
28 | CCOc1ccc2c(c1)nc(SCC(=O)c1ccc(Br)s1)n2C | 6.31 µM (active) | –
29 | CCOc1cc(CNCCO)c(Cl)cc1OCC(=O)NCCc1ccccc1 | 0.794 µM (active) | –
30 | c1ccc([P+](CC[P+](c2ccccc2)(c2ccccc2)c2ccccc2)(c2ccccc2)c2ccccc2)cc1 | – | 1.54% [at 11.4 µM]
31 | CC(C)(C)N1C(=O)[C@H]2[C@H]3[C@H](O)[C@H](O)C/C(=N/OC[C@@H](O)COCc4ccco4)[C@@H]3CC[C@@H]2C1=O | 5.01 µM (active) | –
32 | CC(C)(Oc1ccc(Cl)cc1)C(=O)Nc1ccncc1 | 0.794 µM (active) | –
33 | O=C(N/N=C/c1ccco1)c1ccccn1 | inactive | –
34 | O=C(NCCOC(=O)c1ccc(C(=O)OCCNC(=O)c2cccnc2)s1)c1cccnc1 | 2.51 µM (active) | –
35 | COc1cccc(-c2cncnc2NCCc2cnc[nH]2)c1 | 0.631 µM (active) | –
36 | Oc1ccccc1CNCc1ccccc1O | – | -7.01% [at 11.4 µM]
37 | CC1(C)CCC(NC(=O)[C@H](N)CCC(=O)O)CC1 | inactive | –
38 | CCCc1ccc(Oc2cc(C)nc(N3CCOCC3)n2)cc1 | – | 28.4% [at 0.457 µM]
39 | CC1CCN(C(=S)c2ccc(O)cc2)CC1 | – | 11.7% [at 2.29 µM]
40 | CCN(CC)c1ccc(NC(=O)c2cccnc2)c(C)c1 | – | 1.22% [at 2.29 µM]

Row | Structure (SMILES) | AC50 | activity, negative = inhibition
41 | O=C(Nc1ccc2ccccc2c1)c1onc2c1CCCC2 | inactive | –
42 | COc1cccc(/C(O)=C2/C(=O)C(=O)N(Cc3cccnc3)C2c2ccco2)c1 (centres undefined) | 14.1 µM (active) | –
43 | O=C(c1ccco1)N1CCC2(CC1)CCN(c1ccccc1)CC2 | inactive | –
44 | Cc1ccnc2nc(C(=O)OCC(=O)Nc3ccc4c(c3)OC(F)(F)O4)nn12 | inactive | –
45 | C#CCCCO/N=C1/C[C@@H](O)[C@@H](O)[C@@H]2[C@@H]3C(=O)N([C@@H](C)c4ccccc4)C(=O)[C@H]3CC[C@@H]12 | 3.98 µM (active) | –
46 | O=S(=O)(c1cnccc1N1CCN(CCO)CC1)N1CCCC1 | 3.98 µM (active) | –
47 | CC(=O)OC[C@@H]1O[C@@H](O/N=C2/C[C@@H](O)[C@@H](O)[C@@H]3[C@@H]4C(=O)N([C@@H](C)c5ccccc5)C(=O)[C@H]4CC[C@@H]23)[C@H](OC(C)=O)[C@H](OC(C)=O)[C@@H]1OC(C)=O | – | -21% [at 11.4 µM]
48 | Cn1c(=O)c2[nH]c(CCCCC(=O)O)nc2n(C)c1=O | – | -10.1% [at 11.4 µM]
49 | CCCC[C@@H]1C[C@H]1C(NC(=O)c1ccccc1)c1ccccc1 (some centres undefined) | 12.6 µM (active) | –
50 | Cc1ccccc1-c1nc(N2CCN(C)CC2)c2ccccc2n1 | 20 µM (active) | –
51 | CCOC(=O)[C@H](CCc1ccccc1)N[C@@H](C)C(=O)N1CCC[C@H]1C(=O)O | inactive | –
52 | COc1ccc(C(=O)N2CCC3(CCN(C)CC3)CC2)cc1 | inactive | –
53 | CCc1ccc(NC(=O)c2cc(C(C)C)on2)cc1 | inactive | –
54 | O=C(Nc1ccc(Cl)cc1Cl)c1cccc(N2C(=O)C=CC2=O)c1 | 1.26 µM (active) | –
55 | C[C@@]1(O)CCOC(=O)C1 | inactive | –
56 | S=C1SCN(Cc2ccccn2)CN1Cc1ccco1 | 20 µM (active) | –
57 | COc1ccc(-n2c(=O)c(-c3cccs3)nc3cncnc32)cc1 | inactive | –
58 | CCOc1ccc(C2=[N+]([O-])C(C)(C)N(O)C2(C)C)cc1 | inactive | –
59 | CCOC(=O)c1sc(NC(=O)CSc2nc(C)cc(C)c2C#N)c(C#N)c1C | – | -17.1% [at 2.29 µM]
